Test results from publication PMC8384837, “Expanding the binding specificity for RNA recognition by a PUF domain”.

How the values were obtained:
Experiment in all cases: yeast three-hybrid, YBZ-1, SC-Leu-His + 0.5 mM 3-AT, 4 days
Details in all cases: tags: N-Gal4 AD-HA kept; label: inside an RPR1-promoter hybrid RNA with tandem MS2 sites; ssRNA
PUM1 PUF domain R5-KQR = PUM1 PUF domain R5-KQR (Homo sapiens, UniProt Q14671 828-1176, C1007K;R1008Q;Q1011R)
Method in brief: (§1)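 The interaction score is the logarithmic change in variant frequency from input to selection. It uses log2, with a pseudocount of 1 for absent variants, and frequencies came from PCR-amplified, Illumina-sequenced repeat regions. The libraries were Pumilio-1 PUF domains randomized at the three base-contacting residues per repeat, co-expressed with matching RNA elements in strain YBZ-1 (LexA–MS2 coat fusion, HIS3 reporter). Plating lasted four days on SC-Leu (input) or SC-Leu-His + 0.5 mM 3-AT (selection).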

PUM1 PUF domain R5-HAD = PUM1 PUF domain R5-HAD (Homo sapiens, UniProt Q14671 828-1176, C1007H;R1008A;Q1011D)
Method in brief: as §1

PUM1 PUF domain R7-ASR = PUM1 PUF domain R7-ASR (Homo sapiens, UniProt Q14671 828-1176, S1079A;N1080S;E1083R)
Method in brief: as §1

PUM1 PUF domain R5-SMS = PUM1 PUF domain R5-SMS (Homo sapiens, UniProt Q14671 828-1176, C1007S;R1008M;Q1011S)
Method in brief: as §1

PUM1 PUF domain R8-RRA = PUM1 PUF domain R8-RRA (Homo sapiens, UniProt Q14671 828-1176, N1122R;Y1123R;Q1126A)
Method in brief: as §1

PUM1 PUF domain R6-RPG = biological target: T1, PUM1 PUF domain R6-RPG (Homo sapiens, UniProt Q14671 828-1176, N1043R;Y1044P;Q1047G)
T1 sequence: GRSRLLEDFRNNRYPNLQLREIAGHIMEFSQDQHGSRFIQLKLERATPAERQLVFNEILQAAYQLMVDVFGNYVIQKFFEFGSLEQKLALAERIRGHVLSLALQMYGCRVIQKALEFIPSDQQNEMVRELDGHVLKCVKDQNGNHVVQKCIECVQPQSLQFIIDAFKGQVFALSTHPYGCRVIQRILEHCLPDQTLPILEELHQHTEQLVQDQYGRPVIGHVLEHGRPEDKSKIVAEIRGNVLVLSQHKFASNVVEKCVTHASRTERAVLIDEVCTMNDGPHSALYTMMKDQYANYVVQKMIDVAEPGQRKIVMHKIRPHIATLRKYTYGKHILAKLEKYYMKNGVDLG
Method in brief: as §1

PUM1 PUF domain R8-RHV = PUM1 PUF domain R8-RHV (Homo sapiens, UniProt Q14671 828-1176, N1122R;Y1123H;Q1126V)
Method in brief: as §1

PUM1 PUF domain R7-QPK = PUM1 PUF domain R7-QPK (Homo sapiens, UniProt Q14671 828-1176, S1079Q;N1080P;E1083K)
Method in brief: as §1

PUM1 PUF domain R8-FYH = PUM1 PUF domain R8-FYH (Homo sapiens, UniProt Q14671 828-1176, N1122F;Q1126H)
Method in brief: as §1

PUM1 PUF domain R1-RKQ = PUM1 PUF domain R1-RKQ (Homo sapiens, UniProt Q14671 828-1176, S863R;R864K)
Method in brief: as §1

Q: With “GGCUAGAACUAGUGGAUCCCCCGGCGCCCGGCGGCUCGAGCCCGGGUAAGUGUCAAUAGUCUGCAUGCCGCCGGGCGCCAUGCCUGCAGGUCGACUCUAGAAAACAUG” as the sequence, how does the binding signal (PUM1 PUF domain R5-KQR) read?
A: 2.87 log2 enrichment (interaction score)

Q: What about the binding signal (PUM1 PUF domain R5-HAD) of the same sequence?
A: 6.65 log2 enrichment (interaction score)

Q: With “GGCUAGAACUAGUGGAUCCCCCGGCGCCCGGCGGCUCGAGCCCGGGUAAGUUUAAAUAGUCUGCAUGCCGCCGGGCGCCAUGCCUGCAGGUCGACUCUAGAAAACAUG” as the sequence, how does the binding signal (PUM1 PUF domain R7-ASR) read?
A: 2.25 log2 enrichment (interaction score)

Q: For “GGCUAGAACUAGUGGAUCCCCCGGCGCCCGGCGGCUCGAGCCCGGGUAAGUGUGAAUAGUCUGCAUGCCGCCGGGCGCCAUGCCUGCAGGUCGACUCUAGAAAACAUG”, which binding signal (PUM1 PUF domain R5-SMS) is on record?
A: 2.69 log2 enrichment (interaction score)

Q: For “GGCUAGAACUAGUGGAUCCCCCGGCGCCCGGCGGCUCGAGCCCGGGUAAGUGUAAAUAGUCUGCAUGCCGCCGGGCGCCAUGCCUGCAGGUCGACUCUAGAAAACAUG”, which binding signal (PUM1 PUF domain R8-RRA) is on record?
A: 1.42 log2 enrichment (interaction score)

Q: What about the binding signal (PUM1 PUF domain R5-KQR) of the same sequence?
A: 0.64 log2 enrichment (interaction score)

Q: And the binding signal (PUM1 PUF domain R6-RPG)?
A: 3.6 log2 enrichment (interaction score)

Q: And the binding signal (PUM1 PUF domain R8-RHV)?
A: 3.99 log2 enrichment (interaction score)

Q: How did the binding signal (PUM1 PUF domain R7-QPK) turn out when “GGCUAGAACUAGUGGAUCCCCCGGCGCCCGGCGGCUCGAGCCCGGGUAAGUCUAAAUAGUCUGCAUGCCGCCGGGCGCCAUGCCUGCAGGUCGACUCUAGAAAACAUG” was run?
A: 4.87 log2 enrichment (interaction score)

Q: Which binding signal (PUM1 PUF domain R5-SMS) does the source give for “GGCUAGAACUAGUGGAUCCCCCGGCGCCCGGCGGCUCGAGCCCGGGUAAGUGUUAAUAGUCUGCAUGCCGCCGGGCGCCAUGCCUGCAGGUCGACUCUAGAAAACAUG” here?
A: 0.83 log2 enrichment (interaction score)

Q: How did the binding signal (PUM1 PUF domain R8-RRA) turn out when “GGCUAGAACUAGUGGAUCCCCCGGCGCCCGGCGGCUCGAGCCCGGGUAAGCGUAAAUAGUCUGCAUGCCGCCGGGCGCCAUGCCUGCAGGUCGACUCUAGAAAACAUG” was run?
A: 3.15 log2 enrichment (interaction score)

Q: What about the binding signal (PUM1 PUF domain R8-FYH) of the same sequence?
A: 2.85 log2 enrichment (interaction score)

Q: What about the binding signal (PUM1 PUF domain R8-RHV) of the same sequence?
A: 5.23 log2 enrichment (interaction score)

Q: Which binding signal (PUM1 PUF domain R1-RKQ) does the source give for “GGCUAGAACUAGUGGAUCCCCCGGCGCCCGGCGGCUCGAGCCCGGGUAAGUGUAAAUGGUCUGCAUGCCGCCGGGCGCCAUGCCUGCAGGUCGACUCUAGAAAACAUG” here?
A: 2.35 log2 enrichment (interaction score)
